A selection: hits, their analogues and other compounds. The true share with any hit is near 19%.
KB-3-1 tox: kills parental KB-3-1 adenocarcinoma cells. KB-3-1 viability, CellTiter-Glo ATP luminescence, 72 h. Potency, µM (doses to about 46.1 µM), hits mostly cytotoxic. hit rate 1.4% among 400,000; also: nearly all actives have a fitted effect of over 60% in size
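Here the drug-naive KB-3-1 line serves as comparator for MDR sub-line selectivity; cells received compound titrations, 72 h at 37 °C, then CellTiter-Glo readout.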
HT1080NT lethal: kills 2HG-producing HT-1080-NT fibrosarcoma cells | HT-1080-NT fibrosarcoma viability, CellTiter-Glo ATP luminescence, 48 h | Potency, µM (titrated, usually from 46.1 µM), without a hit: at the highest dose activity, negative = less viability, hits mostly cytotoxic | hit rate 1.6% among 360,000;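 also: NT is the 2HG producing partner of a matched IDH1 knockdown line; 0% = DMSO-treated cells and -100% = media-only wells without cells; nearly all actives have a fitted effect of over 55% in size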
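HT-1080-NT fibrosarcoma cells (2HG-overproducing), 750 cells/well in RPMI with 5% FBS, dosed after 2 h and incubated 48 h at 37C. CellTiter-Glo luminescence normalized to DMSO and no-cell wells; concentration-response curves fitted and classed.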
TDP1 cell CPT: growth inhibition of DT40 Tdp1-/-;hTDP1 cells with camptothecin (screen for TDP1 inhibitors); chicken DT40 Tdp1-/-;hTDP1 cells + 20 nM CPT, ATP luminescence, 48 h; Potency, µM (titrated, usually from 46.2 µM), for the others: at the top dose activity change, negative = growth inhibition, usual class: inhibitors; hit rate 12% among 420,000; also: nearly all actives have a fitted effect of over 55% in size
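Chicken DT40 Tdp1-/- cells stably complemented with human TDP1 were seeded at 400 cells/well in medium containing 20 nM camptothecin, exposed to pin-transferred compounds, and grown at 37 °C for at least 48 hr. Viability was read as ATP luminescence.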
KB-V1 MDR tox: KB-V1 MDR subline cytotoxicity; KB-V1 MDR cells viability, CellTiter-Glo, 72 h; Potency, µM (doses to about 46.1 µM), usual class: cytotoxic; hit rate 3.4% among 400,000; AID 1347076; also: nearly all actives have a fitted effect of over 60% in size
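Drug-selected KB-V1 cells, grown in DMEM lacking phenol red with 10% FBS, receive compound titrations; after three days at 37 degrees C, surviving cell ATP is quantified by CellTiter-Glo luminescence and responses normalized and curve-fitted.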
DT40 TDP1 no CPT: qHTS for Inhibitors of human tyrosyl-DNA phosphodiesterase 1 (TDP1): qHTS in cells in absence of CPT. DT40 Tdp1-/- hTDP1 cells, no CPT, ATP luminescence, 48 h. Potency, µM (doses to about 46.2 µM), for inactives: at the top dose activity change, negative = growth inhibition, hits mostly inhibitors. hit rate 15% among 420,000; also: nearly all actives have a fitted effect of over 55% in size
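Seeded 400 DT40-hTDP1 cells/well (vehicle DMSO, no 20 nM CPT); pinned compounds; ≥48 hr at 37 °C; CellTiter-Glo luminescence as viability measure.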
HT1080 IDH1KD tx: HT-1080 IDH1 knockdown cell toxicity (counter line). Potency, µM (titrated, usually from 46.1 µM), for inactives: at the top dose activity, negative = toxicity, actives largely listed as cytotoxic. HT-1080 IDH1 knockdown viability, ATP luminescence, 48 h. hit rate 2% among 360,000;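 also: 0% = DMSO wells and -100% = cell-free medium wells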
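Cytotoxicity counter-line: IDH1KD HT-1080, 48 h, CellTiter-Glo. Curves classed by r2, magnitude and activity.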
* marks the source's active call; other numbers are inactive results; i = inactive; ? = inconclusive; . = no result shown; [ ] = remark or other dose. Calls follow the shape of the dose curve; as a rule, active = well fitted curve in the direction sought with a large enough effect; inconclusive = small, poorly fitted or top-dose-only effect, or another doubt; inactive = no such curve, though single readings can be large; an effect the other way counts as inactive or inconclusive. Unless noted, % is scaled to controls: 0 for no effect and ±100 for the full control effect; potency is read from the fitted curve at half-maximal effect.

SMILES	KB-3-1 tox	HT1080NT lethal	TDP1 cell CPT	KB-V1 MDR tox	DT40 TDP1 no CPT	HT1080 IDH1KD tx
CC(=NO)c1ccc2c(c1)Cc1cc([N+](=O)[O-])ccc1-2	14.6µM*	3.0%	?	7.31µM*	13µM*	-3.3%
COc1ccc(S(=O)(=O)N(C)c2ccc(C(=O)NCc3ccco3)cc2)cc1	.	9.1%	?	.	?	7.0%
COc1ccc(C(=O)NCCNC(=O)c2ccccn2)cc1	i	25.5%	-1.0%	i	-8.3%	-2.2%
COCCNC(=O)CN(Cc1ccc2c(c1)OCO2)C(=O)CCC(=O)Nc1nccs1	i	2.5%	18.4µM*	i	18.4µM*	15.3%
N#CCCn1c(=O)c(-c2cccs2)nc2cnc(Oc3ccccc3)nc21	.	.	-11.3%	.	?	.
Cc1c(C(=O)NCc2ccc(Cl)cc2)sc2nc3n(c(=O)c12)CCCC3	.	.	?	.	16.4µM*	.
Cc1ccccc1C(=O)N/N=C/c1ccc(Sc2ccccn2)o1	i	-8.8%	1.3%	20.6µM*	-23.7%	0.1%
COc1cccc(-n2cc(C(=O)NC(C)C)c3ccccc3c2=O)c1	i	1.2%	5.1%	i	-2.4%	9.0%
O=C(Nc1ccc(-c2nc3ccccc3[nH]2)cc1)c1c(F)c(F)c(F)c(F)c1F	i	-0.8%	-2.2%	i	-6.6%	-1.9%
O=C(c1cccs1)c1cn(CCOc2ccc(F)cc2)c2ccccc12	.	.	16.4µM*	.	20.6µM*	.
O=C1NC(Cc2ccc(O)cc2)c2nc3cc(Cl)ccc3c(=O)n2-c2cc3ccccc3cc21 (configuration not stated)	?	23.1µM*	-0.7%	?	-19.2%	16.4µM*
CCCOc1ccc(C(=O)Nc2cccc(-c3nc4ccccc4[nH]3)c2)cc1	?	.	.	20.6µM*	.	.
CC(NC(=O)c1c(O)nc2ccccn2c1=O)c1ccccc1 (configuration not stated)	?	.	23.1µM*	?	18.4µM*	.
COc1ccc(NC(C)=O)cc1S(=O)(=O)N1CCN(C/C=C/c2ccccc2)CC1	i	4.9%	-9.0%	i	-20.3%	6.6%
O=C(Cc1cccc2ccccc12)NO	.	-0.2%	-1.6%	.	-26.3%	8.3%
COc1ccc(-c2cc(C(=O)N3CCCC3)c3ccccc3n2)cc1	?	-17.0%	2.9%	i	6.2%	-9.5%
CNc1cc(C)c(C#N)c2nc3ccccc3n12	i	-3.9%	-20.2%	i	-27.3%	-18.3%
O=C(Nc1ccccc1N1CCN(C(=O)c2ccccc2)CC1)c1ccc(Cl)cc1	i	-28.9%	?	i	23.1µM*	-20.2%
COC(=O)Cc1c(C)c2ccc(OCC(=O)N3CCC(C)CC3)c(C)c2oc1=O	i	-4.5%	13µM*	?	14.6µM*	10.0%
COc1ccc(NC(=O)N2CCCC2C(=O)NCc2ccc(F)cc2)cc1 (configuration not stated)	i	-4.9%	-1.6%	i	-29.2%	1.2%
Cn1c(SCC(=O)N/N=C/c2cccs2)nc2ccccc21	i	1.8%	-12.0%	i	-24.9%	1.9%
Cc1ccc(C(=O)NCCn2ccc3ccccc32)cc1[N+](=O)[O-]	i	-25.0%	13µM*	?	8.2µM*	-25.5%
COc1ccc(-c2nc3ccc(Cl)cn3c2Cc2cccc(F)c2)cc1OC	i	?	23.1µM*	i	20.6µM*	?
CC1CCCCN1C(=O)c1ccc2c(c1)N(Cc1ccc(F)cc1)C(=O)c1ccccc1S2(=O)=O (configuration not stated)	i	.	?	i	18.4µM*	.
CCc1nnc(SCC(=O)Nc2cc(Cl)c(OC)cc2OC)c2cc3oc(C)cc3n12	i	.	?	i	?	.
SMILES	KB-3-1 tox	HT1080NT lethal	TDP1 cell CPT	KB-V1 MDR tox	DT40 TDP1 no CPT	HT1080 IDH1KD tx
COc1cc(C2N(c3ccccc3)CCN2c2ccccc2)ccc1OC(C)=O	i	9.8%	-29.7%	i	-17.0%	6.1%
N#CCc1nn2c(-c3ccccc3)ccnc2c1C#N	i	12.5%	?	?	-2.4%	14.2%
CCOc1ccc(CCNc2ncnc3onc(-c4ccc(Cl)cc4)c23)cc1OCC	i	.	?	i	?	.
CC(=O)c1ccc(C(=O)N(Cc2cccnc2)c2nc3c(Cl)cccc3s2)cc1	i	.	25.9µM*	i	?	.
CC1(C(=O)NS(=O)(=O)c2ccc(Cl)cc2)CCN1C(=O)c1cccc(F)c1 (configuration not stated)	i	18.0%	-17.6%	i	-5.2%	7.1%
CCN(CC)CCNc1cccc2sc3ccccc3c(=O)c12	i	-2.8%	23.1µM*	?	18.4µM*	-13.8%
CCOc1ccc2[nH]c(=O)c(CN(Cc3cccs3)Cc3nnnn3C(C)(C)C)cc2c1	i	?	20.6µM*	20.6µM*	15.8µM*	?
CSc1nc(NCCN(C)C)c2sc3nc(-c4ccco4)c4c(c3c2n1)CCC4	i	-22.9%	6.51µM*	i	11.6µM*	-7.6%
O=C(NCc1ccccc1Cl)c1ccc(Cn2c(=O)c3cccn3c3cccnc32)cc1	.	.	-1.7%	.	-12.4%	.
CCc1cc(C(=O)N/N=C/c2ccc(OC)cc2)c2ccccc2n1	?	?	7.31µM*	?	3.26µM*	?
O=C(O)c1cc(S(=O)(=O)N2CCCCC2)ccc1N1CCCC1	i	1.9%[9.24 µM]	-7.6%	i	17.4%	0.3%
COc1ccc(N(C(=O)c2ccc(Cl)cc2)S(=O)(=O)c2ccc(C)cc2)cc1	i	.	?	?	23.1µM*	.
COc1ccccc1N1CCN(C(=O)NCc2ccc(Cl)cc2)CC1	i	-11.6%	-8.1%	i	?	-8.0%
Cc1nnc(N2CCN(C(=O)Nc3cc(F)ccc3F)CC2)c2nn(-c3ccc(Cl)cc3)c(C)c12	i	.	20.6µM*	?	20.6µM*	.
COc1ccc(NC(=O)C2=C(C)Nc3nc(CCCO)nn3C2c2ccc(O)cc2)cc1 (configuration not stated)	i	.	-14.6%	?	14.8%	.
CCOc1ccc(NC(=O)Cn2nnc(-c3ccccc3F)n2)cc1	i	-0.4%	20.6µM*	i	?	-16.4%
Cc1cc(NC(=O)CSc2nnc3c(C)cc4c(C)ccc(C)c4n23)no1	i	6.31µM*	1.16µM*	3.26µM*	1.46µM*	6.31µM*
O=C(O)c1ccc(Oc2ccc(C(F)(F)F)cn2)cc1	i	14.5%	4.8%	i	-8.9%	9.2%
COc1ccc(NC(C)=O)cc1NC(=O)c1cccc(S(=O)(=O)N2CCN(Cc3ccccc3)CC2)c1	i	-2.2%	?	16.4µM*	?	15.3%

Assay outcomes (PubChem)
